Screening results (PubChem)
Vaccinia Venus = qHTS for Stage-Specific Inhibitors of Vaccinia Orthopoxvirus: Venus Reporter Primary qHTS; Vaccinia virus Venus reporter expression, fluorescence; Potency, µM (series often up to 36.5 µM), without a hit: at the highest dose activity change, negative = inhibition, hits mostly inhibitors; 330,000 tested, 0.46% active; AID 720580, 2013; calls by dose curve; tested in A549 cells; note: nearly all actives have a fitted effect of over 30% in size
LASV entry inh = qHTS for Inhibitors of binding or entry into cells for Lassa Virus; Lassa virus pseudotype entry inhibition, cell reporter; Potency, µM (series often up to 37.9 µM), without a hit: at the highest dose activity change, negative = inhibition, usual class: inhibitors; 300,000 tested, 1.2% active; AID 540256, 2011; calls by dose curve; tested in HEK293 cells; note: nearly all actives have a fitted effect of over 50% in size
FMDV inh = High Throughput Screening for Foot and Mouth Disease Virus Antivirals; FMDV antiviral cell-based qHTS; Potency, µM (highest dose often 57.9 µM), without a hit: at the highest dose activity change, negative = inhibition, hits mostly inhibitors; 410,000 tested, 1.2% active; AID 1159524, 2015; calls by dose curve; tested in HEK293T cells; note: read-out not given here; nearly all actives have a fitted effect of over 45% in size
HCV inhibitor = qHTS Assay for Inhibitors of Hepatitis C Virus (HCV). Huh7.5.1 HCVcc-Cre infection, luciferase reporter, 44 h. Potency, µM (doses to about 41.8 µM), without a hit: at the top dose activity change, negative = inhibition, hits mostly inhibitors. 340,000 tested, 3.4% active. AID 651820, 2012; active = well fitted inhibition curve with a large enough effect; inconclusive = small, poorly fitted or top-dose-only effect, or another doubt; inactive = no such curve, though single readings can be large or run the other way
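Antiviral activity was scored by luciferase reporter output from cells infected with HCVcc-Cre (~0.5 moi) in presence of compound, 44 h infection period, cells seeded 1,000/well 4 h prior.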
VACV mCherry inh = qHTS for Stage-Specific Inhibitors of Vaccinia Orthopoxvirus: mCherry Reporter Primary qHTS; Vaccinia virus mCherry reporter infection, fluorescence; 310,000 tested, 0.63% active; Potency, µM (titrated, usually from 36.5 µM), for inactives: at the highest dose activity change, negative = inhibition, actives largely listed as inhibitors; calls by dose curve; tested in A549 cells; note: nearly all actives have a fitted effect of over 35% in size
MARV entry inh = qHTS for inhibitors of binding or entry into cells for Marburg Virus. 300,000 tested, 1.8% active. Marburg virus pseudotyped entry inhibition, cell reporter. AID 540276, 2011. Potency, µM (titrated, usually from 37.8 µM), inactives show top-dose activity change, negative = inhibition, actives largely listed as inhibitors; calls by dose curve; tested in HEK293 cells
Starred values were filed as active, the others as inactive; i = inactive; ? = inconclusive; nt = not tested or not shown; [ ] = remark or other dose. An excerpt weighted towards active compounds, which were near 5.3% of everything screened. % is set by controls: 0 for no effect and ±100 for the full control effect; potency is the fitted concentration of half-maximal effect.

SMILES	Vaccinia Venus	LASV entry inh	FMDV inh	HCV inhibitor	VACV mCherry inh	MARV entry inh
Cc1ccc2cccc(NS(=O)(=O)c3ccccc3)c2n1	-15.7%	?	?	-5.4%	-4.5%	1.41µM*
O=C(NCCCN1CCCCC1)c1ccc2c(c1)NC(=O)c1ccccc1S2	nt	nt	-9.1%	10µM*	nt	nt
Cc1ccccc1C(=O)Nc1cccc(-c2nnc(SCC(=O)NCc3ccco3)n2C)c1	-14.8%	nt	nt	nt	-16.1%	nt
COCc1c(C(=O)OCC(=O)N2c3ccccc3CC2C)oc2ccccc12 (stereo not given)	nt	6.7%	21.0%	11.9%	nt	6.3%
Clc1ccc2c(NNc3ccccc3Cl)ccnc2c1	nt	3.4%	-2.9%	-1.1%	nt	-20.6%
Oc1ccc(C23CCCC2C2(CCCC2)c2ccc(O)cc2O3)c(O)c1 (stereo not given)	nt	nt	-23.7%	10µM*	nt	nt
O=C(O)c1cc([N+](=O)[O-])ccc1N1CCCCC1	-14.1%	10.5%	-12.6%	3.0%	-18.6%	-0.3%
CCOc1ccc([C@H]2C[C@H](c3ccccc3)Nc3nc(N)nn32)cc1	nt	nt	nt	nt	nt	0.7%
CN(C)S(=O)(=O)c1cccc(NC(=O)c2cccc(NS(=O)(=O)c3ccccc3)c2)c1	-17.2%	?	?	12.6µM*	-21.7%	?
CCOC(=O)[C@]12Cc3cc(OC)ccc3[C@H]1N(CC(=O)OC)C(=O)c1ccccc12	-3.7%	nt	-18.4%	nt	4.0%	nt
COc1ccc(Cl)cc1C(=O)Nc1ccccc1N1CCN(C(=O)C(C)C)CC1	nt	-1.0%	-20.1%	?	nt	?
Cc1nc(N2CCC(C)CC2)c2c(C)c(C(=O)Nc3ccc(C(F)(F)F)cc3)sc2n1	-8.5%	?	?	11.2µM*	i	?
C#CCNC(=O)[C@H]1C=C(OC)C(=O)C[C@H](c2ccccc2)[C@H]1C	nt	nt	nt	nt	nt	7.6%[14.2 µM]
CCOC(=O)Cc1csc(NC(=O)COc2ccc(N(C)S(=O)(=O)c3ccc(C)cc3)cc2)n1	-5.9%	-20.9%	17.8µM*	?	-14.6%	?
COCc1c(C(=O)OCC(=O)N2c3ccccc3NC(=O)C2(C)C)oc2ccccc12	nt	-8.2%	25.1µM*	?	nt	?
Cc1nn(Cc2ccc(F)cc2)c2sc(C(=O)Nc3ccccc3N3CCOCC3)cc12	-4.8%	?	-14.5%	?	-13.8%	-16.6%
CCOC(=O)C(C)Sc1nc2c(c(=O)[nH]c(=O)n2C)n1Cc1ccc(Cl)cc1 (stereo not given)	-6.2%	nt	?	2.82µM*	i	nt
COC(=O)CC(=O)CSc1nc2cc(C(=O)NC(C)C)ccc2c(=O)n1CCc1ccccc1	-4.5%	-23.1%[46.1 µM]	-21.8%	nt	4.6%	nt
CCOC(=O)CN1C(=O)NC(CCc2ccccc2)C(C(=O)OC)=C1C (stereo not given)	nt	?	nt	nt	nt	-23.0%[14.2 µM]
O=[N+]([O-])c1cccc(NNS(=O)(=O)c2ccccc2F)c1	-19.9%	?	-0.1%	8.7%	?	8.91µM*
CCc1ccc(NC(=O)c2sc3nc(C)nc(N4CCN(c5ccccn5)CC4)c3c2C)cc1	-0.4%	12.2%[46.1 µM]	2.24µM*	1.2%	-3.3%	10µM*
O=C(Nc1cccc2ncccc12)c1cc([N+](=O)[O-])ccc1Cl	-11.9%	0.6%[46.1 µM]	?	8.91µM*	-13.7%	6.9%[46.1 µM]
C=CCN1C(=S)N=NC1c1ccccc1 (stereo not given)	nt	nt	nt	nt	nt	8.0%
COC(=O)CC=C[C@H](C)[C@@H](NC(=O)C(F)(F)F)c1ccccc1Br	nt	nt	nt	nt	nt	-21.4%[14.2 µM]
CCOC(=O)c1c(S(=O)(=O)NCC(=O)N2CCN(c3cccc(Cl)c3)CC2)c(C)n(C)c1C	-23.9%	-16.5%[46.1 µM]	-17.6%	nt	-19.6%	nt
SMILES	Vaccinia Venus	LASV entry inh	FMDV inh	HCV inhibitor	VACV mCherry inh	MARV entry inh
CC[C@H](C)C(=O)O[C@H]1CCC=C2C=C[C@H](C)[C@H](CC[C@@H]3C[C@@H](O)CC(=O)O3)[C@H]21	-19.6%	0.0%	-28.5%	0.562µM*	-5.2%	?
CC(=O)NN1C(=O)/C(=C2/Sc3ccc(Cl)cc3N2C)SC1=S	-16.3%	?	4.0%	18.9%	i	23.4%
Cc1ccc(OC[C@H](O)[C@H](C)NC(C)C)c2c1CCC2	-26.6%	nt	-27.6%	-28.3%	-15.7%	15.8µM*
CC[C@]12c3[nH]c4ccccc4c3CCN1C(=O)C(CC(=O)NCc1cccc(C(F)(F)F)c1)C[C@@H]2C(=O)N1CCN(C(=O)C2CC2)CC1 (stereo not given in full)	-24.7%	nt	8.8%	?	-9.4%	nt
COc1ccccc1-c1sc2ccccc2c1-c1ccc(O)cc1	-21.5%	nt	-13.1%	5.62µM*	i	nt
Cc1cnc(SCc2ccccn2)nc1C1CCCN(C(=O)c2cc3ccccc3oc2=O)C1 (stereo not given)	-12.9%	nt	-27.9%	nt	-10.2%	nt
COc1ccc(Nc2ncnc3onc(C)c23)cc1Cl	4.3%	9.4%[46.1 µM]	-6.1%	nt	7.0%	nt
O=C(CN1Cc2ccccc2OC(c2ccsc2)C1)N1CCN(Cc2ccc3c(c2)OCO3)CC1 (stereo not given)	-6.6%	nt	1.1%	nt	-12.5%	nt
Cc1ccc(S(=O)(=O)N(CC(=O)Nc2ccc3c(c2)OCO3)c2ccc(C)c(Cl)c2)cc1	-9.1%	0.3%[46.1 µM]	70.4%	nt	-6.0%	nt
Cc1cccc(Nc2nc(-c3ccccn3)cs2)n1	nt	?	4.0%	7.08µM*	nt	?
CN(CC1COCCO1)C(=O)c1cnn(-c2ncc3c(n2)-c2ccccc2CC3)c1C1CC1 (stereo not given)	-28.4%	nt	34.6%	nt	?	nt
CC(=O)Nc1ccc(S(=O)(=O)Nc2cccc3cccnc23)cc1	-1.5%	nt	-12.4%	-21.9%	-1.3%	-8.8%[46.1 µM]
COC(=O)C1CCN(C(=O)C2CCCCC2)CC1	nt	15.9%	13.0%	5.01µM*	nt	-0.8%
Cc1cccc(Nc2nc(-c3cccs3)cs2)n1	?	?	-17.5%	?	-19.8%[1.46 µM]	?
Cc1cc(C)c(S(=O)(=O)Nc2ccc3c4c(cccc24)CC3)c(C)c1	?	1µM*	5.7%	?	?	?
C[C@H](CO)N1C[C@H](C)[C@@H](CN(C)Cc2ccc(-c3ccccc3)cc2)Oc2c(NC(=O)c3ccncc3)cccc2C1=O	?	nt	-20.0%	10µM*	-1.7%	nt
Cc1ccc2nc(-c3ccccn3)[nH]c2c1	-7.4%	6.31µM*	-39.5%	-29.7%	-11.5%	?
Cc1cc(C=C2C(=O)c3ccccc3C2=O)c(C)n1-c1ccccc1	nt	?	1.12µM*	7.9%	nt	6.51µM*
